Measured values as given in PubChem BioAssay (EPA / NIEHS).
Inconclusive results are not listed. The source made the active and inactive calls. Rule for the calls, unless noted: active = hit-call score of the fitted dose curve at least 0.9, where 1 is the maximum; inactive = score below 0.9.

Legend:
[1] = CCTE_Shafer_MEA_dev_firing_rate_mean: CCTE's Neural Network Formation Assay for Mean Firing Rate, Shafer Lab (AID 2284031)
Summary of the method: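 Primary rat cortical neurons on 48-well MEA plates, exposed from plating day 0 with dosing renewed on DIV 5 and 9. Mean well firing rate over active electrodes, recorded days 5, 7, 9, 12, summarised as trapezoidal AUC.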

[2] = CCTE_Shafer_MEA_dev_per_burst_spike_percent: CCTE's Neural Network Formation Assay for Percent of Spikes in a Burst, Shafer Lab (AID 2284032);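 note: fitted as a decrease in burst spike percentage below DMSO baseline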
Summary of the method: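 Rat primary cortical neurons on 16-electrode MEA wells, dosed from plating day 0 for 12 days with renewal on DIV 5 and 9; spikes-in-bursts percentage averaged over bursting electrodes, collapsed as AUC across days 5, 7, 9, 12; loss direction versus DMSO.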

[3] = CCTE_Shafer_MEA_dev_active_electrodes_number: CCTE's Neural Network Formation Assay for Number of Active Electrodes, Shafer Lab (AID 2284040; active = hit-call score of the fitted dose curve at least 0.9, where 1 is the maximum;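 note: potency for loss of active electrodes versus DMSO so lower counts are hits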)
Summary of the method: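 Primary rat cortical neurons on 16-electrode MEA wells, exposed from day 0 through day 12 with compound renewed at DIV 5 and 9 feeds. Active electrodes (mean firing ≥5 spikes/min) counted at DIV 5, 7, 9, 12; trapezoidal AUC across days, loss-of-signal versus DMSO.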

[4] = CCTE_Shafer_MEA_dev_burst_rate: CCTE's Neural Network Formation Assay for Burst Rate, Shafer Lab (AID 2284042)
Summary of the method: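 Primary rat cortical neurons on PEI-coated 48-well MEA plates (laminin added with cells at plating) (16 electrodes/well), exposed from plating to day 12, dosing renewed at DIV 5 and 9. Burst rate averaged over active electrodes, recorded DIV 5, 7, 9, 12, summarized as AUC; loss versus DMSO.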

[5] = CCTE_Shafer_MEA_dev_bursting_electrodes_number: CCTE's Neural Network Formation Assay for Number of Bursting Electrodes, Shafer Lab (AID 2284043; active = hit-call score of the fitted dose curve at least 0.9, where 1 is the maximum;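 note: potency is for loss of bursting electrodes relative to DMSO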)
Summary of the method: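 Primary rat cortical neurons plated on 16-electrode MEA wells, exposed from day 0 with compound renewed at DIV 5 and 9. Electrodes bursting ≥1 burst per 2 min counted on days 5, 7, 9 and 12; trapezoidal AUC across days, fitted for loss versus DMSO.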

[6] = CCTE_Shafer_MEA_dev_per_burst_interspike_interval: CCTE's Neural Network Formation Assay for Burst Interspike Interval, Shafer Lab (AID 2284044);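 note: mean spike spacing inside bursts as AUC over recordings on days 5 7 9 12; potency for a decrease of within-burst interspike interval below DMSO level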
Summary of the method: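 Rat cortical primary cultures, 16 electrodes/well; compound from plating, renewed with full media change DIV 5 and 9. Spikes via adaptive detector; per-burst ISI well-mean over active bursting electrodes; AUC of DIV 5/7/9/12 recordings; loss-direction fit vs DMSO.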

[7] = CCTE_Shafer_MEA_dev_burst_duration_mean: CCTE's Neural Network Formation Assay for Mean Burst Duration, Shafer Lab (AID 2284045)
Summary of the method: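 Primary rat cortical neurons on 48-well 16-electrode MEA plates, exposed from day 0 with renewal at DIV 5 and 9; spontaneous activity recorded on days 5, 7, 9, 12. Well-mean burst duration across bursting electrodes, collapsed as trapezoidal AUC; DMSO baseline.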

[8] = CCTE_Shafer_MEA_dev_interburst_interval_mean: CCTE's Neural Network Formation Assay for Mean Interburst Interval, Shafer Lab (AID 2284046);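 note: well-mean interburst interval of bursting electrodes as AUC over four recording days; curve fitted for decrease in interburst interval relative to DMSO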
Summary of the method: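 Recordings on days 5, 7, 9 and 12 give well-mean interburst interval across actively bursting electrodes, summarized as area under the curve. Cultures: rat cortical neurons, continuous exposure from day 0, compound renewed at feeds; decrease analyzed versus DMSO.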

[9] = CCTE_Shafer_MEA_dev_inter_network_spike_interval_mean: CCTE's Neural Network Formation Assay for Mean Inter-network Spike Interval, Shafer Lab (AID 2284047)
Summary of the method: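 Primary rat cortical neurons on 16-electrode MEA wells, exposed from plating day 0 through DIV 12, compound renewed at DIV 5 and 9 media changes. Mean interval between network-spike peaks recorded DIV 5, 7, 9, 12; collapsed as trapezoidal AUC, fitted downward versus DMSO.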

[10] = CCTE_Shafer_MEA_dev_network_spike_number: CCTE's Neural Network Formation Assay for Number of Network Spikes, Shafer Lab (AID 2284048)
Summary of the method: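 Primary rat cortical neurons on PEI/laminin 48-well MEA plates, dosed from plating day 0 for 12 days, renewed at DIV 5 and 9. Network spike counts recorded DIV 5, 7, 9, 12, collapsed as trapezoidal AUC; DMSO baseline.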

[11] = CCTE_Shafer_MEA_dev_network_spike_peak: CCTE's Neural Network Formation Assay for Mean Number of Electrodes in Network Spike, Shafer Lab (AID 2284049);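 note: fitted for loss of signal meaning fewer electrodes in network spikes than DMSO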
Summary of the method: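 Network-spike peak electrode count from recordings on days 5, 7, 9 and 12 was combined as trapezoidal area under the curve. Rat cortical cultures were treated continuously from plating, with compound renewed at each feed (DIV 5, 9); fits versus DMSO.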

[12] = CCTE_Shafer_MEA_dev_spike_duration_mean: CCTE's Neural Network Formation Assay for Mean Spike Duration, Shafer Lab (AID 2284051);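 note: mean network spike duration pooled as area under curve over DIV 5 to 12 recordings; potency for a decrease in mean network spike duration versus DMSO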
Summary of the method: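 Primary rat cortical neurons on 16-electrode MEA wells (PEI-coated, laminin in plating drop), exposed from plating through DIV 12 with compound renewed at DIV 5 and 9. Mean network-spike duration recorded DIV 5, 7, 9, 12; trapezoidal AUC across days, DMSO baseline.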

[13] = CCTE_Shafer_MEA_dev_network_spike_duration_std: CCTE's Neural Network Formation Assay for Standard Deviation of Network Spike Duration, Shafer Lab (AID 2284052);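 note: area under curve of spike duration SD across recording days 5 to 12; hits are decreases in network spike duration SD versus DMSO vehicle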
Summary of the method: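 Primary rat cortical neurons on PEI-coated 16-electrode MEA wells, exposed from plating day 0 through day 12 with compound renewed at DIV 5 and 9. Network spike duration SD recorded on days 5, 7, 9, 12, collapsed as trapezoidal AUC; loss-of-signal fit versus DMSO.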

[14] = CCTE_Shafer_MEA_dev_per_network_spike_spike_number_mean: CCTE's Neural Network Formation Assay for Mean Number of Spikes in a Network Spike, Shafer Lab (AID 2284053);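 note: fitted as decrease in spikes per network spike relative to DMSO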
Summary of the method: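 Primary rat cortical neurons on 48-well, 16-electrode MEA plates were exposed from plating to DIV 12, with dosing renewed on DIV 5 and 9. Spikes per network spike (0.05 s peak window) were recorded on DIV 5, 7, 9 and 12 and collapsed as trapezoidal AUC versus DMSO.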

[15] = CCTE_Shafer_MEA_dev_per_network_spike_spike_percent: CCTE's Neural Network Formation Assay for Percent of Spikes in a Network Spike, Shafer Lab (AID 2284054)
Summary of the method: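 Rat primary cortical neurons were grown on 48-well MEA plates (16 electrodes/well), exposed from plating day 0 through day 12, with treatment renewed on DIV 5 and 9. Percent of spikes within 0.05 s network-spike peaks was measured, summarised as AUC across days 5, 7, 9, 12.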

[16] = CCTE_Shafer_MEA_dev_LDH: CCTE's Lactate Dehydrogenase Assay for Cytotoxicity in the Neural Network Formation Assay, Shafer Lab (AID 2284068; active = hit-call score of the fitted dose curve at least 0.9, where 1 is the maximum;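 note: exposure for twelve days from plating with re-dosing on DIV 5 and 9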)
Summary of the method: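 Primary rat cortical neurons were plated on PEI/laminin MEA plates and exposed from day 0 for twelve days, with compound renewed at DIV 5 and 9. Cytotoxicity was determined by spectrophotometric LDH assay relative to DMSO.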

[17] = CCTE_Shafer_MEA_dev_AB: CCTE's Alamar Blue Assay for Cytotoxicity in the Neural Network Formation Assay, Shafer Lab (AID 2284083; active = hit-call score of the fitted dose curve at least 0.9, where 1 is the maximum;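 note: twelve days of exposure from plating with re-dosing on DIV 5 and 9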)
Summary of the method: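 Primary rat cortical neurons on PEI-coated 48-well MEA plates, 1.5 x 10^5 cells/well in laminin drop; compound exposure from day 0 of plating for twelve days, renewed at medium changes on DIV 5 and 9. Viability read as resazurin reduction by fluorescence, relative to DMSO.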

[18] = CCTE_Shafer_MEA_dev_mutual_information_norm: CCTE's Neural Network Formation Assay for Mutual Information Normalization, Shafer Lab (AID 2284091)
Summary of the method: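 Primary rat cortical neurons on PEI-coated 48-well MEA plates, 1.5 x 10^5 cells/well, exposed from day 0 through day 12 with re-dosing at DIV 5 and 9. Mutual information between electrodes recorded days 5, 7, 9, 12; trapezoidal AUC, loss-of-signal fit versus DMSO.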

[19] = CCTE_Shafer_MEA_dev_correlation_coefficient_mean: CCTE's Neural Network Formation Assay for Mean Correlation Coefficient, Shafer Lab (AID 2284093)
Summary of the method: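 Spontaneous activity recorded on days 5, 7, 9 and 12 post-plating; pairwise spike correlations are averaged across active electrodes and collapsed to an area-under-curve. Rat cortical cultures are dosed from plating through 12 days, with compound renewed at media changes.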

[20] = UKN2_HCS_IMR90_neural_migration: University of Konstanz (UKN) Leist Lab Neural Crest Cell Migration Assay in human induced IMR90 Pluripotent Stem Cells (UKN2) (AID 2284204); settings: actives raise or lower the signal
Summary of the method: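 iPSC-derived IMR90 neural crest cells seeded around stoppers on PLO/laminin/fibronectin; migration started in N2-S medium with EGF/FGF, compounds added after 24 h for 24 h. Migration into cell-free area imaged after calcein-AM/Hoechst staining; bidirectional fit versus DMSO.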

[21] = IUF_NPC1b_proliferation_BrdU_72hr: Leibniz Research Institute for Environmental Medicine (IUF) 72-hour Neural Progenitor Cell Bromodeoxyuridine (BrdU) Proliferation Assay (NPC1b) (AID 2284207)
Summary of the method: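 BrdU luminescence ELISA quantified DNA synthesis over the last 16 h of a 72 h exposure, fitted against DMSO. Primary hNPC spheres from gestational week 16-19 cortex grown with EGF/FGF at 37C, pH 7.2-7.6.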

[22] = IUF_NPC1a_proliferation_area_72hr: Leibniz Research Institute for Environmental Medicine (IUF) 72-hour Neural Progenitor Cell Proliferation Area Assay (NPC1a) (AID 2284208)
Summary of the method: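 Read-out: increase in sphere area over 72 h by automated phase-contrast imaging, fitted in positive direction versus DMSO baseline. One hNPC sphere (0.25-0.35 mm) per well in EGF/FGF medium; growth-factor withdrawal served as positive control.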

[23] = IUF_NPC1_viability_72hr: Viability Assessment at 72 hours in the Leibniz Research Institute for Environmental Medicine (IUF) Neural Progenitor Cell Proliferation Assay (NPC1) (AID 2284209)
Summary of the method: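 Single spheres (0.25-0.35 mm) of human fetal cortex-derived neural progenitor cells were grown in proliferation medium with EGF and FGF at 37C and 5% CO2. They were exposed for 72 h without renewal, and viability was read by alamar blue resorufin fluorescence.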

[24] = CCTE_Mundy_HCI_Cortical_Synap_Neur_Matur_NeuriteSpotCountPerNeuriteLength: CCTE's Synaptogenesis and Neurite Maturation Assay in rat cortical cells for Neurite Spot Count per Neurite Length, Mundy Lab (AID 2284210)
Summary of the method: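 Rat primary cortical cultures, AraC added at DIV 5 to suppress glia; chemical exposure from DIV 7 to DIV 12. Fixed cells stained for MAP2 and synaptophysin plus Hoechst; synaptophysin puncta per neurite length quantified by high-content imaging, relative to DMSO.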

[25] = CCTE_Mundy_HCI_Cortical_NOG_NeuriteCount: CCTE's Neurite Outgrowth Assay in rat cortical cells for Neurite Count, Mundy Lab (AID 2284212);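 note: cells fixed about two days after chemical exposure began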
Summary of the method: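 Neurite number per cell from high-content imaging of betaIII-tubulin immunostaining, with Hoechst nuclear counterstain.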

Measured: AC50

CC(C)O
active: [2] 10.2 µM | [3] 7.59 µM | [5] 11.8 µM | [6] 10.2 µM | [11] 8.39 µM | [12] 14.3 µM | [14] 5.31 µM | [21] 91.7 µM
inactive: all other assays above
